# Data from ChEMBL document CHEMBL1961873, “Compounds: GSK PKIS; Assays: Nanosyn kinase panel” (2012).
# Key:
# [1] = biological target: Sphingosine kinase 1 (Homo sapiens) (UniProt Q9NYA1); settings: at 1 µM;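 note: mean SPHK1 inhibition value reported from the GSK PKIS kinase panel screen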
# [2] = biological target: T1, Sphingosine kinase 2 (Homo sapiens) (UniProt Q9NRA0); settings: at 0.1 µM
# T1 sequence (whole entry): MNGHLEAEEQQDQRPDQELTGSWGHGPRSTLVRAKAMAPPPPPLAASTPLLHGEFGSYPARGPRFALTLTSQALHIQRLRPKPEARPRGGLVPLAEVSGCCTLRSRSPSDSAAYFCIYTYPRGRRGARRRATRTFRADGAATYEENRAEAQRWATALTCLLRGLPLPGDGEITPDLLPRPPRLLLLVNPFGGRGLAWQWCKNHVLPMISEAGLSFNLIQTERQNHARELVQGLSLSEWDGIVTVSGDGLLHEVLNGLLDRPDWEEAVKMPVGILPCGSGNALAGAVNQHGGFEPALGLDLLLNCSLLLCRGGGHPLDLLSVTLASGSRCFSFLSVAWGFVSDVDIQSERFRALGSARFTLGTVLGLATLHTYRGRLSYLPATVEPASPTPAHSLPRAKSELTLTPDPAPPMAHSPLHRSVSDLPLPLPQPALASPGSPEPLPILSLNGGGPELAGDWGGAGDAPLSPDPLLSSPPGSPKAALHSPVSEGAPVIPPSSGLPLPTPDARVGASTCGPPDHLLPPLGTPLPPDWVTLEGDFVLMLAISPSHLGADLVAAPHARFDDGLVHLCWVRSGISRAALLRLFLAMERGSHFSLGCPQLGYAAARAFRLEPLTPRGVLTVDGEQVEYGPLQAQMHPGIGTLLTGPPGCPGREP
# [3] = biological target: T1, Sphingosine kinase 2 (Homo sapiens); settings: at 1 µM
# [4] = biological target: Casein kinase II subunit alpha (Homo sapiens) (UniProt P68400); settings: at 0.1 µM
# [5] = biological target: Casein kinase II subunit alpha (Homo sapiens) (UniProt P68400); settings: at 1 µM
# [6] = biological target: T2, Inhibitor of nuclear factor kappa-B kinase subunit alpha (Homo sapiens) (UniProt O15111); settings: at 0.1 µM
# T2 sequence (whole entry): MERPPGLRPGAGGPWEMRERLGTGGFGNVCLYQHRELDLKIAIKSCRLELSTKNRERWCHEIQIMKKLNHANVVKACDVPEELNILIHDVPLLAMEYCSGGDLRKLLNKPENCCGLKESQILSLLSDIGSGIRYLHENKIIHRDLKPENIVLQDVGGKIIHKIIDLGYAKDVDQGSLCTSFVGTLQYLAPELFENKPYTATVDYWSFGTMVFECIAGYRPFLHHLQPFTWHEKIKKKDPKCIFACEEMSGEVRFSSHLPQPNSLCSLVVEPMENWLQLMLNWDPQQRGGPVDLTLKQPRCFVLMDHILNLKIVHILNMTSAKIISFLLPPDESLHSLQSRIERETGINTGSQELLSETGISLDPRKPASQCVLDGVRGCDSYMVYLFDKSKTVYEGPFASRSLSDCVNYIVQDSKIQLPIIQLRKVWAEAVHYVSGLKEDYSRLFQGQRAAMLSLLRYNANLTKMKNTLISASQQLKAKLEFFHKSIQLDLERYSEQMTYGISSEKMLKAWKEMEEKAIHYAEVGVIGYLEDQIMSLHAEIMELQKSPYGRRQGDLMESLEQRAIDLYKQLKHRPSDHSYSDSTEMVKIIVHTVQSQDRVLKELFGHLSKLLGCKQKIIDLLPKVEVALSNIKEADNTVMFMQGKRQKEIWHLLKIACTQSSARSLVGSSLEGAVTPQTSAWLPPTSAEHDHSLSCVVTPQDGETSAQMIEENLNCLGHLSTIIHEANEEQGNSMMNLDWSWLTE
# [7] = biological target: T2, Inhibitor of nuclear factor kappa-B kinase subunit alpha (Homo sapiens); settings: at 1 µM
# [8] = biological target: T3, Inhibitor of nuclear factor kappa-B kinase subunit beta (Homo sapiens) (UniProt O14920); settings: at 0.1 µM
# T3 sequence (whole entry): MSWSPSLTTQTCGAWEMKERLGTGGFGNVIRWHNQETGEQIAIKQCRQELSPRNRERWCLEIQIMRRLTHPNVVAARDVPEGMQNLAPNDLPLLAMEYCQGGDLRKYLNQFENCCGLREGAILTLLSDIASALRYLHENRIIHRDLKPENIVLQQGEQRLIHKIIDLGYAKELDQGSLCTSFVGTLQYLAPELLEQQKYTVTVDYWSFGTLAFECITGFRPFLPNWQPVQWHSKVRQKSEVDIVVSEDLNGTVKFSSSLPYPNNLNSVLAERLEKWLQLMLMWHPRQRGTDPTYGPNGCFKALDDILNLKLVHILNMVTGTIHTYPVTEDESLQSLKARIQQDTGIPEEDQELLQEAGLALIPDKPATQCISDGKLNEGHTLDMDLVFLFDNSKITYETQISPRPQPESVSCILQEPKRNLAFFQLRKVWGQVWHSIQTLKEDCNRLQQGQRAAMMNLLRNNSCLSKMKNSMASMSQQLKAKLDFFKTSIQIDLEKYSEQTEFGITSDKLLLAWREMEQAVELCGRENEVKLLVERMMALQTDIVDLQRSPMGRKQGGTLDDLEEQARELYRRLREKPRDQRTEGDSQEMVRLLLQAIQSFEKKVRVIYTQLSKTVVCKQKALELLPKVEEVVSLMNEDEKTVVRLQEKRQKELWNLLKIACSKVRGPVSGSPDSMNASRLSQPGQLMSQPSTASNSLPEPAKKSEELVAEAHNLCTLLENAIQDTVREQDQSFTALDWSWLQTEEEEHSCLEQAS
# [9] = biological target: T3, Inhibitor of nuclear factor kappa-B kinase subunit beta (Homo sapiens); settings: at 1 µM
# [10] = biological target: T4, Inhibitor of nuclear factor kappa-B kinase subunit epsilon (Homo sapiens) (UniProt Q14164); settings: at 0.1 µM
# T4 sequence (whole entry): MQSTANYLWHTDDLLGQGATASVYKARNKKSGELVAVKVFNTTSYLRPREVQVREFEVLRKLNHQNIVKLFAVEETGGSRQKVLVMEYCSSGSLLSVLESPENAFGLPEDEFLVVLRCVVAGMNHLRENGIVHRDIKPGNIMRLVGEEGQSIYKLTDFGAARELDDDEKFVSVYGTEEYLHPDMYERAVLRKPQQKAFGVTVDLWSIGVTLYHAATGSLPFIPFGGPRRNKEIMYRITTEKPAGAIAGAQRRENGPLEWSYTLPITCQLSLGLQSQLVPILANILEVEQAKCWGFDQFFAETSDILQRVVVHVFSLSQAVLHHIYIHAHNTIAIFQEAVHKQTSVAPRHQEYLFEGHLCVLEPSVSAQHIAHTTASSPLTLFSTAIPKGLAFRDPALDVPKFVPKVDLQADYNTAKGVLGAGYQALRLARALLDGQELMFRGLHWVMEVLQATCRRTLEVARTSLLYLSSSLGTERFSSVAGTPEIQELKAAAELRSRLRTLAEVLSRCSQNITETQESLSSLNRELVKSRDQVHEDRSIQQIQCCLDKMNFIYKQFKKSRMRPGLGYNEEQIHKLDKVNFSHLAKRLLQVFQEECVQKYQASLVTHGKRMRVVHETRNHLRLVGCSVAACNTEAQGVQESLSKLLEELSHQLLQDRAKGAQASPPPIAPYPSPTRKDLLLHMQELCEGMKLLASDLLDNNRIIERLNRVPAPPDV
# [11] = biological target: T4, Inhibitor of nuclear factor kappa-B kinase subunit epsilon (Homo sapiens); settings: at 1 µM
# [12] = biological target: T5, Serine/threonine-protein kinase Nek1 (Homo sapiens) (UniProt Q96PY6); settings: at 0.1 µM
# T5 sequence (whole entry): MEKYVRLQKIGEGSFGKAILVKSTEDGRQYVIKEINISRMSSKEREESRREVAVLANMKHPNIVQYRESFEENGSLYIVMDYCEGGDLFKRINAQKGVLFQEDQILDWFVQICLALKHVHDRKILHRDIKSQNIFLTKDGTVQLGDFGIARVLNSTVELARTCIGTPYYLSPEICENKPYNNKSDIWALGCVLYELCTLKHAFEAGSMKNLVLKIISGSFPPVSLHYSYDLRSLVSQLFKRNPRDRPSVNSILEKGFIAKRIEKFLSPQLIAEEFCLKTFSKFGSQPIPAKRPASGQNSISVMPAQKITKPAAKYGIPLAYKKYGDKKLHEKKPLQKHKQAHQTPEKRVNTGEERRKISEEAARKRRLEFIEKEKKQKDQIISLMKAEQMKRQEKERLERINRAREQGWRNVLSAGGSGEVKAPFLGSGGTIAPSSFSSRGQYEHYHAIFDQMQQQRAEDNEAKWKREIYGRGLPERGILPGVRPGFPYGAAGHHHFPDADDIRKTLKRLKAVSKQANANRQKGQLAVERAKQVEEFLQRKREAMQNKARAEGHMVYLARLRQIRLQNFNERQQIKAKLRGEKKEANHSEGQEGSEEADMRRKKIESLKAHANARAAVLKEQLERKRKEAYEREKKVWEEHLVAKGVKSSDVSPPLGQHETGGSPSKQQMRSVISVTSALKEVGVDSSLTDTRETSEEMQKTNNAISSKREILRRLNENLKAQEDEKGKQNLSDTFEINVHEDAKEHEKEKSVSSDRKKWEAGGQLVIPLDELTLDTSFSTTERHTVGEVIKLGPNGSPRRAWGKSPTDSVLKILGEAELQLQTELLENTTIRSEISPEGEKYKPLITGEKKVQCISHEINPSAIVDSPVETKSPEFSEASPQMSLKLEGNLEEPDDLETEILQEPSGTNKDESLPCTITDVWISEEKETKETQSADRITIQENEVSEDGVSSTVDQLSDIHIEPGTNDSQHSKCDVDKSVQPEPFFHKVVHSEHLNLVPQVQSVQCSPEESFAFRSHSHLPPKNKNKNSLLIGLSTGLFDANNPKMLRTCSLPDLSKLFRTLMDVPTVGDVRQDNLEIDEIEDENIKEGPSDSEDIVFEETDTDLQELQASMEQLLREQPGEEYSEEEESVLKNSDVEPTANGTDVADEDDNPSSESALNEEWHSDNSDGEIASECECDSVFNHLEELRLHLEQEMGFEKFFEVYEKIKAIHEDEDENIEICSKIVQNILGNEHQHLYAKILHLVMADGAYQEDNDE
# [13] = biological target: T5, Serine/threonine-protein kinase Nek1 (Homo sapiens); settings: at 1 µM
# [14] = biological target: T6, Serine/threonine-protein kinase Nek2 (Homo sapiens) (UniProt P51955); settings: at 0.1 µM
# T6 sequence (whole entry): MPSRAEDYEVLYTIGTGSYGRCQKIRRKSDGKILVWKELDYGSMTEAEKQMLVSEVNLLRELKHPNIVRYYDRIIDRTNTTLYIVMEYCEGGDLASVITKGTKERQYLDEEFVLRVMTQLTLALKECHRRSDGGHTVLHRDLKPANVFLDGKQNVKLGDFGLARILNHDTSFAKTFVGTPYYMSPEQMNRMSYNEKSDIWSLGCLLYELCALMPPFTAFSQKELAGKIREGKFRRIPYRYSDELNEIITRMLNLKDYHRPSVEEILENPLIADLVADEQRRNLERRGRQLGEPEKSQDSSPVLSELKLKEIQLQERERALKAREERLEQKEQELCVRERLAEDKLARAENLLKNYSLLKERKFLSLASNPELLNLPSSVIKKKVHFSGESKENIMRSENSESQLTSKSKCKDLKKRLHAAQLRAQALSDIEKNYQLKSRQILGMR
# [15] = biological target: T6, Serine/threonine-protein kinase Nek2 (Homo sapiens); settings: at 1 µM
# [16] = biological target: Serine/threonine-protein kinase Nek6 (Homo sapiens) (UniProt Q9HC98); settings: at 0.1 µM
# [17] = biological target: Serine/threonine-protein kinase Nek6 (Homo sapiens) (UniProt Q9HC98); settings: at 1 µM
# [18] = biological target: Serine/threonine-protein kinase Nek7 (Homo sapiens) (UniProt Q8TDX7); settings: at 0.1 µM
# [19] = biological target: Serine/threonine-protein kinase Nek7 (Homo sapiens) (UniProt Q8TDX7); settings: at 1 µM
# [20] = biological target: T7, Serine/threonine-protein kinase Nek9 (Homo sapiens) (UniProt Q8TD19); settings: at 0.1 µM;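 note: reported value is the mean percent inhibition of NEK9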
# T7 sequence (whole entry): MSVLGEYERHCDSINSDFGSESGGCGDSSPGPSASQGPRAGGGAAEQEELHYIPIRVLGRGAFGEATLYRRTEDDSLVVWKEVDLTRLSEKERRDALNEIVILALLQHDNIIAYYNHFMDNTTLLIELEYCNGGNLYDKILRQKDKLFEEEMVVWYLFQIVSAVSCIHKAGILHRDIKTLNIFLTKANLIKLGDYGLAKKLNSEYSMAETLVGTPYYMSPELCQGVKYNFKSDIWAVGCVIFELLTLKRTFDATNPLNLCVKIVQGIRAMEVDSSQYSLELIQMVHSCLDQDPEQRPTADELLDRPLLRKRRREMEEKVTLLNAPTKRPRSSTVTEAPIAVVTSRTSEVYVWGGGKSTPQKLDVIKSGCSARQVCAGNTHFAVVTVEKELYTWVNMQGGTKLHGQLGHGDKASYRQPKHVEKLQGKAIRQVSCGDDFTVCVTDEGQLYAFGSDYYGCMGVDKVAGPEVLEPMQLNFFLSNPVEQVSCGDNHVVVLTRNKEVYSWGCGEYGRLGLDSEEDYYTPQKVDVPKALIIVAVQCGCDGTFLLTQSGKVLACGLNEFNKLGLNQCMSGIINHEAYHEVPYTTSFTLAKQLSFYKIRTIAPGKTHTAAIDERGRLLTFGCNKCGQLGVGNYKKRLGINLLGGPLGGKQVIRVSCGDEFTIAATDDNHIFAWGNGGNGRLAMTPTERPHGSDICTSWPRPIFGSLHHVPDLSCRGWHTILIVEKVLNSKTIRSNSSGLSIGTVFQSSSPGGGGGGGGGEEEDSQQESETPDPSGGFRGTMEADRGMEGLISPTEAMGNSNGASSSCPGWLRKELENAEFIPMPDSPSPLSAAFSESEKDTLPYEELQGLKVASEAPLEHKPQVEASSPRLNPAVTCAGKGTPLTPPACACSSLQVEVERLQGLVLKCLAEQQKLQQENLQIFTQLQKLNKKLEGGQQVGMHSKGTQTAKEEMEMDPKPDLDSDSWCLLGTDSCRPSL
# Sequence of Serine/threonine-protein kinase Nek6 (Homo sapiens) (Q9HC98 whole entry): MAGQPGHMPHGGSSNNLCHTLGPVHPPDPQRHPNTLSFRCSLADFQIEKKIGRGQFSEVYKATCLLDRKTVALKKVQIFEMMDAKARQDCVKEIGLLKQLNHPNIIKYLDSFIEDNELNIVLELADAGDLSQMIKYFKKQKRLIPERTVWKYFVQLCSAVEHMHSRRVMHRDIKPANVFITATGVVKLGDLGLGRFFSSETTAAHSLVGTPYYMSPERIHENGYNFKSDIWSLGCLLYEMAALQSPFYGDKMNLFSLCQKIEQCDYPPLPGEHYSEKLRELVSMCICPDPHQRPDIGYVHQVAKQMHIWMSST
# Sequence of Casein kinase II subunit alpha (Homo sapiens) (P68400 whole entry, looked up): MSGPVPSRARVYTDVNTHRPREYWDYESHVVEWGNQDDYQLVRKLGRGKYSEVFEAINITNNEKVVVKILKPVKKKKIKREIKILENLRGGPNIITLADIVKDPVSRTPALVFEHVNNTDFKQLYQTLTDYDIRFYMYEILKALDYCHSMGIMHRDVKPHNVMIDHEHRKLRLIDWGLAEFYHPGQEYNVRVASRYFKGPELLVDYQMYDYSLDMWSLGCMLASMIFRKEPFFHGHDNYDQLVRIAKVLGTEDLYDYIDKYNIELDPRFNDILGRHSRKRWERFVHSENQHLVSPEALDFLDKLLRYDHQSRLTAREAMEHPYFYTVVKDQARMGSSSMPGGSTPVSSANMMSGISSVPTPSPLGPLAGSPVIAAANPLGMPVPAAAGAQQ
# Sequence of Serine/threonine-protein kinase Nek7 (Homo sapiens) (Q8TDX7 whole entry, looked up): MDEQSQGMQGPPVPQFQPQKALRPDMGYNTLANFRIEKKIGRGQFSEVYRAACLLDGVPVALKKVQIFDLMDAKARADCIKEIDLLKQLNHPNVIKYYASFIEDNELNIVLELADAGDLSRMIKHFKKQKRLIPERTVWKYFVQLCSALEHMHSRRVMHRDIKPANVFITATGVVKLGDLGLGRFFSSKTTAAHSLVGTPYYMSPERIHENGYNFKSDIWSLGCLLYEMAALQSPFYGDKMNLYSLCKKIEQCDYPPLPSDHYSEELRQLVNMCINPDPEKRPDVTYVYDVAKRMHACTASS
# Sequence of Sphingosine kinase 1 (Homo sapiens) (Q9NYA1 whole entry): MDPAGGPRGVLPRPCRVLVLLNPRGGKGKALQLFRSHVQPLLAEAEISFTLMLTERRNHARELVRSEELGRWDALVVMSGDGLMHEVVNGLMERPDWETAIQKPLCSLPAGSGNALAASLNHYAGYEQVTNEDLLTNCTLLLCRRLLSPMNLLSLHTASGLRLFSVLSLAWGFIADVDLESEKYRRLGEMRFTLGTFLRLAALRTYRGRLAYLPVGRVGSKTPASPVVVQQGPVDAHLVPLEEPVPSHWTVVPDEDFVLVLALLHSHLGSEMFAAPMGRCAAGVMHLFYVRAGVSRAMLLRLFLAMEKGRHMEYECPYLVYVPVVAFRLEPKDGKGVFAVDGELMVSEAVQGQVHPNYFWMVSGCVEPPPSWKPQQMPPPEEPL
smiles,measurement,setting,value
O=C1NC(=O)C(N2CCc3ccccc32)=C1c1ccc(Cl)cc1,inhibition,[1],2.74%
same,inhibition,[2],0.69%
same,inhibition,[3],0.87%
same,inhibition,[4],1.59%
same,inhibition,[5],-1.39%
same,inhibition,[6],5.45%
same,inhibition,[7],4.39%
same,inhibition,[8],5.07%
same,inhibition,[9],4.89%
same,inhibition,[10],3.79%
same,inhibition,[11],3.58%
same,inhibition,[12],3.18%
same,inhibition,[13],2.69%
same,inhibition,[14],6.49%
same,inhibition,[15],7.76%
same,inhibition,[16],-0.04%
same,inhibition,[17],-0.02%
same,inhibition,[18],6.9%
same,inhibition,[19],4.24%
same,inhibition,[20],5.67%
